Assay results reported in PubChem BioAssay (Tox21).
Inconclusive results are not listed. The source made the active and inactive calls. Unless noted, calls follow the shape of the dose curve; as a rule, active = well fitted curve in the direction sought with a large enough effect in the repeat runs; inconclusive = weak or mixed curves; inactive = no such curve, though single readings can be large; an effect the other way counts as inactive or inconclusive.

How the values were obtained:
[1] = qHTS assay to identify small molecule agonists of the estrogen receptor alpha (ER-alpha) signaling pathway in the presence of an antagonist - cell viability counter screen (AID 1259386);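 also: cells exposed to compounds for 22 h at 37 °C before the viability read; nearly all actives have a fitted effect of over 30% in size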; also: potency is read from the fitted curve at half-maximal effect
Method in brief: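 Cells are starved of estrogens for 5 days in charcoal-stripped serum, seeded for 24hr and co-treated with ICI-182,780 (10.0nM final) and test compounds. After 22hr at 37C, viability is read as CellTiter-Fluor fluorescence.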

[2] = target: Progesterone receptor (Homo sapiens) (UniProt P06401); assay: qHTS assay to identify small molecule agonists of the progesterone receptor (PR) signaling pathway (AID 1346784; calls by dose curve; also: nearly all actives have a fitted effect of over 30% in size; also: potency is read from the fitted curve at half-maximal effect)
Method in brief: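 PR-UAS-bla HEK 293T cells carrying a UAS-driven beta-lactamase reporter were seeded in medium with 2% charcoal-stripped FBS, preincubated 6 hr at 37C, then exposed to compounds in DMSO for 16 hr; agonism was read by LiveBLAzer B/G FRET fluorescence.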

[3] = target: Progesterone receptor (Homo sapiens) (UniProt P06401); assay: qHTS assay to identify small molecule antagonists of the progesterone receptor (PR) signaling pathway (AID 1346795; active = well fitted inhibition curve with a large enough effect in the signal ratio in the repeat runs, not every such curve was filed as active; the % refers to the signal ratio)
Method in brief: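 PR-UAS-bla HEK293T cells carrying a UAS-driven beta-lactamase reporter were plated in medium with 2% charcoal-stripped FBS and rested 6 hr at 37C. Compounds were added with 1 nM R5020 (final) for 16 hr, then FRET substrate loaded 2 hr at room temperature.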

[4] = qHTS assay to identify small molecule antagonists of the progesterone receptor (PR) signaling pathway - cell viability counter screen (AID 1346798); also: series mostly up to about 92 µM; nearly all actives have a fitted effect of over 50% in size
Method in brief: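 PR-UAS-bla HEK293T cells in medium with 2% charcoal-stripped FBS were treated with compounds plus R5020 for 16 hr at 37C. Cell viability was then read by CellTiter-Glo luminescence after 30 min at room temperature in the same wells.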

[5] = qHTS assay to identify small molecule agonists of the progesterone receptor (PR) signaling pathway - cell viability counter screen (AID 1346799; calls by dose curve; also: nearly all actives have a fitted effect of over 45% in size)
Method in brief: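 PR-UAS-bla HEK293T cells, 3,000 per well in medium with 2% charcoal-stripped FBS, were preincubated 6 hr at 37C, then exposed to compounds for 16 hr; viability was read as CellTiter-Glo luminescence after 30 min at room temperature.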

[6] = qHTS assay to identify small molecule antagonists of the TGF-beta/Smad signaling pathway - cell viability counter screen (AID 1346824); also: nearly all actives have a fitted effect of over 50% in size
Method in brief: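 SBE-bla HEK 293T cells, incubated overnight, then compound plus 0.25 ng/mL TGF-beta1 (stock added) for 5 hr at 37 C. Viability was read in the same wells by CellTiter-Glo luminescence after 30 min at room temperature.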

[7] = qHTS assay to identify small molecule agonists of the TGF-beta/Smad signaling pathway - cell viability counter screen (AID 1346829); also: top concentration of the series differs between compounds; nearly all actives have a fitted effect of over 45% in size
Method in brief: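 Tox21 qHTS format: SBE-bla HEK 293T cells treated with DMSO-dissolved compounds for 5 hr; CellTiter-Glo luminescence after 30 min at room temperature.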

[8] = qHTS assay to identify small molecule agonists of the TGF-beta/Smad signaling pathway (AID 1346859; active = well fitted activation curve with a large enough effect in the signal ratio in the repeat runs, not every such curve was filed as active; the % refers to the signal ratio; also: series mostly up to about 77 µM)
Method in brief: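 HEK 293T cells stably carrying a beta-lactamase reporter driven by the Smad binding element were seeded overnight, exposed to DMSO-dissolved compounds for 5 hr at 37 C, 5% CO2, then loaded with FRET substrate for 2 hr at room temperature.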

[9] = target: Thyrotropin-releasing hormone receptor (Homo sapiens) (UniProt P34981); assay: qHTS assay to identify small molecule antagonists of the thyrotropin-releasing hormone receptor (TRHR) signaling pathway (AID 1346877; active = well fitted inhibition curve with a large enough effect in the repeat runs, not every such curve was filed as active; also: series mostly up to about 51 µM)
Method in brief: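 Cells (TRHR-HEK293) are plated and kept 18 h at 37 °C/5% CO2. A calcium-sensitive dye is added for 2 h, compound follows for 5 min at room temperature, and TRH is then given at 1 nM final.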

[10] = target: Thyrotropin-releasing hormone receptor (Homo sapiens) (UniProt P34981); assay: qHTS assay to identify small molecule agonists of the thyrotropin-releasing hormone receptor (TRHR) signaling pathway (AID 1346891; calls by dose curve; also: series mostly up to about 58 µM)
Method in brief: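 TRHR-expressing HEK293 cells were plated 18 h at 37 °C/5% CO2, loaded with calcium dye 2 h at 37 °C, then given compound in DMSO; fluorescence was read kinetically for 3 min at 1 s intervals.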

Measured: Potency

Sequence of Thyrotropin-releasing hormone receptor (Homo sapiens) (P34981 whole entry, looked up): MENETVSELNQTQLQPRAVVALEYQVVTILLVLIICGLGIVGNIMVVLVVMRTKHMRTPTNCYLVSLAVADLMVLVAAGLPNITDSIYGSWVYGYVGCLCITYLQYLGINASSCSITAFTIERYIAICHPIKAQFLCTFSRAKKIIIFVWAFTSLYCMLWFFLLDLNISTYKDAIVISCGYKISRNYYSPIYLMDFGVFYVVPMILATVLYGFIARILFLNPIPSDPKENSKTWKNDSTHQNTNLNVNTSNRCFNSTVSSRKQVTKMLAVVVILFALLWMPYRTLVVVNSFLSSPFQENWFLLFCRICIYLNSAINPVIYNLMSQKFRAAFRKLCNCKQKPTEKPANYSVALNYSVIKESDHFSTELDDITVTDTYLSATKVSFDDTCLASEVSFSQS
Sequence of Progesterone receptor (Homo sapiens) (P06401 whole entry, looked up): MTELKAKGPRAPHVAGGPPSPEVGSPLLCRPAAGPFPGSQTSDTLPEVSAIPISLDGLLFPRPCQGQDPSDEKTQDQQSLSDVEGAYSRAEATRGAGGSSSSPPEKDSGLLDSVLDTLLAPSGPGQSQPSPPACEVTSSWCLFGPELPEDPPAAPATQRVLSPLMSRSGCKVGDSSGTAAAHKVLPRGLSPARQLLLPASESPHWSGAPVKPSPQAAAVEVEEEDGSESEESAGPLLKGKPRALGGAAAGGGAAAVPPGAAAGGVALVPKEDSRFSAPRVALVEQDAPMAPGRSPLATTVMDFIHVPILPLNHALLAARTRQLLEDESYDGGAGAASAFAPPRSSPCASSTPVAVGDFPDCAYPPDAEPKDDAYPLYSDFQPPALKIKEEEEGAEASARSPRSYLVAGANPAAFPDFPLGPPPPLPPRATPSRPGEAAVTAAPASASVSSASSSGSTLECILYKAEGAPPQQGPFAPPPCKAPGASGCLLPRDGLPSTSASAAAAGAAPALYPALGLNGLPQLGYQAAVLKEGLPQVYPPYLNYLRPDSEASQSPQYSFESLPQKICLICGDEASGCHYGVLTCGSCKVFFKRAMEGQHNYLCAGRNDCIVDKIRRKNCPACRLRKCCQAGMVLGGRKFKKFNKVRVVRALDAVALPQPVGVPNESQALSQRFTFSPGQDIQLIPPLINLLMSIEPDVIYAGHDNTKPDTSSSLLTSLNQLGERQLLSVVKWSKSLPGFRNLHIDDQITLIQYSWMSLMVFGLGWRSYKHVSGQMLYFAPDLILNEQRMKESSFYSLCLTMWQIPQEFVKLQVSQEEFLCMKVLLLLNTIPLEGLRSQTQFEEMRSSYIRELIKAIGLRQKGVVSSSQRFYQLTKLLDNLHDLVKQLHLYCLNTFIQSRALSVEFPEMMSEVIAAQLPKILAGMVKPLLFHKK

N#CCCC#N
inactive: all assays above

CC(=O)C(Cl)Cl
not listed: [9] | [10]
inactive: all other assays above

CC(=O)CC(c1ccc(Cl)cc1)c1c(O)c2ccccc2oc1=O (centres undefined)
inactive: all assays above

CCN(CC)C(C)C(=O)c1ccccc1 (centres undefined)
inactive: all assays above

O=[N+]([O-])c1cc(Cl)c(Cl)c(Cl)c1
inactive: all assays above

CCS(=O)(=O)CCSP(=O)(OC)OC
not listed: [8] | [9] | [10]
inactive: all other assays above

CC(C(=O)c1ccccc1)N(C)C (centres undefined)
not listed: [9] | [10]
inactive: all other assays above

CCCCC(=O)Cl
not listed: [8] | [9] | [10]
inactive: all other assays above

COP(=S)(OC)Oc1ccc(S(N)(=O)=O)cc1
inactive: all assays above

O=C(O)c1ccc2[nH]cc(CCCCN3CC=C(c4ccccc4)CC3)c2c1
not listed: [9] | [10]
inactive: all other assays above

ClCC(Cl)Cl
not listed: [8] | [9] | [10]
inactive: all other assays above

NC(=O)O
inactive: all assays above

CCC1(c2ccccc2)C(=O)NC(=O)NC1=O
inactive: all assays above

CC(C)(C)NCC(O)c1cc(Cl)c(N)c(Cl)c1 (centres undefined)
active: [1] 21.1 µM
not listed: [8] | [9] | [10]
inactive: all other assays above

CN(C)CCc1ccc(O)cc1
inactive: all assays above

CC(C)CC#N
inactive: all assays above

O=C(O)C(Br)CBr (centres undefined)
active: [2] 5.54 µM
inactive: all other assays above

CC(=O)Nc1cc([As](=O)(O)O)ccc1O
inactive: all assays above

Oc1c(Cl)cccc1Cl
inactive: all assays above

O=C1OC(c2ccc(O)c(S(=O)(=O)O)c2)(c2ccc(O)c(S(=O)(=O)O)c2)c2c(Br)c(Br)c(Br)c(Br)c21
not listed: [9] | [10]
inactive: all other assays above

CCC(=O)C(CCN(C)C)(c1ccccc1)c1ccccc1
inactive: all assays above

C[C@@H]1CN(C2CCC(C#N)(c3ccc(F)cc3)CC2)CC[C@]1(C(=O)O)c1ccccc1 (some centres undefined)
not listed: [9] | [10]
inactive: all other assays above

Cc1cc(C)c(C(=O)P(=O)(C(=O)c2c(C)cc(C)cc2C)c2ccccc2)c(C)c1
inactive: all assays above

COC(=O)C1=CCCN(C)C1
not listed: [9] | [10]
inactive: all other assays above

CCOP(=S)(Oc1cnc(C(C)(C)C)nc1)OC(C)C (centres undefined)
not listed: [9] | [10]
inactive: all other assays above

C=C(C)[C@@H]1CC=C(C=O)CC1
not listed: [8] | [9] | [10]
inactive: all other assays above

O=CNC(N1CCN(C(NC=O)C(Cl)(Cl)Cl)CC1)C(Cl)(Cl)Cl (centres undefined)
inactive: all assays above

CC(C(O)c1ccccc1)N(C)C/C=C/c1ccccc1 (centres undefined)
not listed: [9] | [10]
inactive: all other assays above
